# “And” between values parts separate entries of the source, which are not always exact repeats. Equal entries are not always repeated. Some structures have more than one record in an assay (separate samples or runs), and their calls can disagree. The source made the active and inactive calls.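 How the source made its calls, unless noted: active means compounds whose cell count with miR-34 switched on is under 0.7 times the count with it off; inactive means the rest.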
# Tests used:
# [1] = compounds altering viability of human ES cells (AID 493140; call rule not given here;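 further: cells exposed to compounds for four days before counting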); conditions: human embryonic stem cell survival screen; stronger effect = higher value
# [2] = P. berghei load reduction in hepatocytes – cell-based, HepG2, luciferase luminescence, HepG2 viability, primary screen (AID 624349; in the data active means parasite load remaining mostly below about 12%, no sharp cut-off; inactive means mostly above about 10%;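 further: 100% = mean of DMSO negative control wells on the same plate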); conditions: P. berghei liver stage in HepG2, luciferase luminescence, concentration not given here; parasite load remaining: stronger effect = lower value; viability: measured here: HepG2 viability without parasites
# [3] = Wnt pathway potentiators raising nuclear beta-catenin – imaging, WNT3A-conditioned medium, mouse C2C12, NPC library, primary screen (AID 1117326; in the data active means nuclear beta-catenin stimulation mostly above about 4.2%, no sharp cut-off; inactive means mostly below about 10%); conditions: stronger effect = higher value
# [4] = stimulators of insulin release from INS-1E, primary screen, cell-based, 5 mM glucose, NPC library (AID 1117329;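 active means compound raises insulin release from rat beta cells at 5 mM glucose, no numeric limit stated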); conditions: rat INS-1E insulin secretion, at 10 µM, stronger effect = higher value
# [5] = growth inhibition of GSK3B-pretreated HCT116 cells – cell-based, CellTiter-Glo, 0.2 to 20 µM (AID 1117336;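 active means compounds lowering colon cancer cell viability after pretreatment blocking the GSK3B kinase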); conditions: HCT116 viability after GSK3B inhibitor, at 20 µM, stronger effect = higher value
# [6] = inhibition of endothelial tube formation, primary screen, imaging, VEGF stimulated, CD31 staining, tube area, NPC library (AID 1117340;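 active means compound that reduces growth-factor-driven endothelial tube area in a mixed cell culture, no cutoff stated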); conditions: VEGF-stimulated ADSC/ECFC co-culture, at 10 µM, stronger effect = higher value
# [7] = GLP1 release stimulators, primary, NCI-H716, NPC library (AID 1117341;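 active means compound raises GLP1 secretion from the human gut endocrine cells, with no numeric limit stated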); conditions: NCI-H716 cells, at 10 µM, stronger effect = higher value
# [8] = HCT116 colon cancer cell growth inhibition, primary screen, CellTiter-Glo luminescence, NPC library (AID 1117342;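 active means compounds that lower survival of HCT116 colon cancer cells in the luminescence readout, no numeric limit stated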); conditions: at 20 µM (top of the series)
# [9] = reduced SW480 viability measured with CellTiter-Glo, NPC library, primary (AID 1117343;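 active means compounds that lower viability of the colon cancer cells in the luminescence readout, with no numeric limit stated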); conditions: CellTiter-Glo luminescence; at 20 µM (top of the series) unless noted
# [10] = NPC library primary testing for decreased DLD-1 cell viability via CellTiter-Glo (AID 1117346;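 active means compounds that lower survival of DLD-1 colon cancer cells in the luminescence readout, no cutoff given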); conditions: DLD-1 viability, CellTiter-Glo luminescence; at 20 µM (top of the series)
# [11] = EMT-state selective cytotoxicity in co-culture – imaging, PC-3E GFP, TEM4-18 mCherry, primary screen (AID 1345086;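 active means compounds killing one labelled cell type while sparing the other, by normalised counts and ratio limits, not self-fluorescent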;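 on all read-outs here: cells exposed to compound for 72 h before imaging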;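 on red/green cell ratio (normalised): normalised mesenchymal count divided by normalised epithelial count so high means epithelial killing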); conditions: PC-3E GFP / TEM4-18 mCherry co-culture, imaging cell counts, at 1 µM; for red/green cell ratio (normalised): actives lie on both sides, counts scaled to control wells, 1 = unselective
# [12] = viability loss with induced miR-34 in A549 – imaging, A549 dox-inducible miR-34, nuclei and caspase counts, primary screen (AID 1347080); conditions: A549 miR-34 inducible, Hoechst nuclei count, 48 h
# [13] = MELAS cybrid and Rieske KO viability enhancers – cell-based, MELAS cybrids, Rieske KO mouse fibroblasts, CellTiter-Glo, primary screen (AID 1508586;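 active means mean z-score across replicates of 1.96 or higher in either the MELAS or the Rieske mutant cell line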;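 further: z relative to plate mean and SD of compound and empty wells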); conditions: low glucose
# [14] = target: NAD(+) hydrolase SARM1 (Homo sapiens) (UniProt Q6SZW1); assay: blocking NAD cleavage by SARM1 SAM-TIR – cell lysate, NAD-Glo luminescence (AID 1508614;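 active means compound whose remaining NAD level is above about 45 nM, limit read from the data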); conditions: SAM-TIR HEK293T lysate NADase, at 1 µM, stronger effect = higher value
# [15] = measured here: epithelial PC-3E GFP cell survival
# [16] = measured here: mesenchymal TEM4-18 mCherry cell survival
# [17] = stronger effect = lower value, cell number ratio, induced over uninduced
# [18] = measured here: relative caspase fold change +Dox/-Dox
# [19] = measured here: total cells with miR-34 induction, stronger effect = lower value
# [20] = measured here: total cells without miR-34 induction
# [21] = MELAS cybrid survival, CellTiter-Glo 48 h, stronger effect = higher value
# [22] = Rieske KO mouse fibroblast survival, CellTiter-Glo 72 h
# Sequence of NAD(+) hydrolase SARM1 (Homo sapiens) (Q6SZW1 whole entry, looked up): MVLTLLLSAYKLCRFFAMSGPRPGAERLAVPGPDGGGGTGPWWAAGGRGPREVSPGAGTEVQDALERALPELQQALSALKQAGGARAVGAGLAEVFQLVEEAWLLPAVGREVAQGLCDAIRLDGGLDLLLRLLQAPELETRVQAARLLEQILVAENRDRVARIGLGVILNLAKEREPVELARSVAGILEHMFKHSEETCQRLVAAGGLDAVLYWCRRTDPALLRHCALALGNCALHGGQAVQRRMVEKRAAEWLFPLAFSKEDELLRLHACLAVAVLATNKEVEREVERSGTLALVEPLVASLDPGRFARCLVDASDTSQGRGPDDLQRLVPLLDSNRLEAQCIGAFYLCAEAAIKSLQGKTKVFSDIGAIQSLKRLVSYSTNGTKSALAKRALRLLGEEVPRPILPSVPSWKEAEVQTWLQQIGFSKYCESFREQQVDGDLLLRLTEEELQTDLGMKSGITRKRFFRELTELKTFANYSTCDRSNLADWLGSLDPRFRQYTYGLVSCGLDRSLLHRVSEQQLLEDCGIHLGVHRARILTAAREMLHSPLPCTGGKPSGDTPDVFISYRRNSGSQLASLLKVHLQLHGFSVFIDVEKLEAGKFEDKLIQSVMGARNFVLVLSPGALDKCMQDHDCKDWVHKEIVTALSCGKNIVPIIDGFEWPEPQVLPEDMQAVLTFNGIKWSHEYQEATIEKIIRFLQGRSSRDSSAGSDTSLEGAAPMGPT
smiles,measurement,setting,value
CCN(CC)CCc1nc(-c2ccccc2)no1,survival,[1],3.33 (inactive)
same,parasite load remaining,[2],66.5% (inactive)
same,viability,[2],105%
same,nuclear beta-catenin stimulation,[3]; at 10 µM,2% (inactive)
same,nuclear beta-catenin stimulation,"[3]; stimulation, at 2 µM",1.3%
same,insulin secretion stimulation,[4],-0.7% (inactive)
same,viability decrease,[5],-19.4% (inactive)
same,tube area decrease,[6],-1% (inactive)
same,GLP1 secretion stimulation,[7],3.1% (inactive)
same,inhibition of viability,[8],-2.53% (inactive)
same,viability decrease (inhibition),[9],10% (inactive)
same,viability decrease (inhibition),[10],-2.9% (inactive)
same,red/green cell ratio (normalised),[11],0.94 (inactive)
same,normalised cell number,[11]; [15],1.14
same,normalised cell number,[11]; [16],1.07
same,fold change,[12]; [17],0.948 (inactive) and 0.876 (inactive)
same,fold change,[12]; [18],0.926 and 0.982
same,cell count,[12]; [19],8840 and 9090
same,cell count,[12]; [20],9330 and 10400
same,z-score,[13]; [21],0.0836 (inactive)
same,z-score,[13]; [22],-0.0837
same,remaining NAD,[14],10 nM (inactive)
CN(C(=O)CN(CCO)CC(=O)N(C)C(C)(C)Cc1ccccc1)C(C)(C)Cc1ccccc1,survival,[1],8.83 (inactive)
same,nuclear beta-catenin stimulation,[3]; at 10 µM,9.4% (inactive)
same,nuclear beta-catenin stimulation,"[3]; stimulation, at 2 µM",3.2%
same,insulin secretion stimulation,[4],1.4% (inactive)
same,viability decrease,[5],-33.9% (inactive)
same,tube area decrease,[6],2.2% (inactive)
same,GLP1 secretion stimulation,[7],107% (active)
same,inhibition of viability,[8],59.3% (active)
same,viability decrease (inhibition),[9],124% (active)
same,viability decrease (inhibition),[10],104% (active)
same,red/green cell ratio (normalised),[11],1.14 (inactive)
same,normalised cell number,[11]; [15],1.13
same,normalised cell number,[11]; [16],1.29
same,fold change,[12]; [17],0.876 (inactive) and 0.908 (inactive)
same,fold change,[12]; [18],1.3 and 4.08
same,cell count,[12]; [19],7940 and 11300
same,cell count,[12]; [20],9070 and 12400
same,z-score,[13]; [21],0.165 (inactive)
same,z-score,[13]; [22],-0.15
same,remaining NAD,[14],10 nM (inactive)
OC1(c2ccc(Cl)c(C(F)(F)F)c2)CCN(CCCC(c2ccc(F)cc2)c2ccc(F)cc2)CC1,nuclear beta-catenin stimulation,[3]; at 10 µM,-2.1% (inactive)
same,nuclear beta-catenin stimulation,"[3]; stimulation, at 2 µM",27.1%
same,insulin secretion stimulation,[4],0.05% (inactive)
same,viability decrease,[5],117% (active)
same,tube area decrease,[6],112% (active)
same,GLP1 secretion stimulation,[7],51.4% (active)
same,inhibition of viability,[8],124% (active)
same,viability decrease (inhibition),[9],158% (active)
same,viability decrease (inhibition),[10],101% (active)
same,red/green cell ratio (normalised),[11],0.98 (inactive)
same,normalised cell number,[11]; [15],0.98
same,normalised cell number,[11]; [16],0.96
same,fold change,[12]; [17],0.677 (active) and 0.99 (inactive)
same,fold change,[12]; [18],1.19 and 0.678
same,cell count,[12]; [19],3030 and 2930
same,cell count,[12]; [20],4480 and 2970
same,z-score,[13]; [21],-0.344 (inactive)
same,z-score,[13]; [22],-0.197
same,remaining NAD,[14],10 nM (inactive)
O=S(=O)(O)NC1CCCCC1,nuclear beta-catenin stimulation,[3]; at 10 µM,0.2% (inactive)
same,nuclear beta-catenin stimulation,"[3]; stimulation, at 2 µM",0.3%
same,insulin secretion stimulation,[4],-1.6% (inactive)
same,viability decrease,[5],-5.65% (inactive)
same,tube area decrease,[6],-18.4% (inactive)
same,GLP1 secretion stimulation,[7],-0.8% (inactive)
same,inhibition of viability,[8],-5.4% (inactive)
same,viability decrease (inhibition),[9],8.9% (inactive)
same,viability decrease (inhibition),[10],1.3% (inactive)
same,red/green cell ratio (normalised),[11],0.89 (inactive)
same,normalised cell number,[11]; [15],0.95
same,normalised cell number,[11]; [16],0.84
same,fold change,[12]; [17],0.883 (inactive) and 0.898 (inactive)
same,fold change,[12]; [18],0.921 and 0.472
same,cell count,[12]; [19],8650 and 7930
same,cell count,[12]; [20],9790 and 8830
same,z-score,[13]; [21],-0.205 (inactive)
same,z-score,[13]; [22],-0.173
same,remaining NAD,[14],10 nM (inactive)
CC(=O)Nc1c(I)c(NC(C)=O)c(I)c(C(=O)O)c1I,parasite load remaining,[2],58.9% (inactive)
same,viability,[2],109%
same,nuclear beta-catenin stimulation,[3]; at 10 µM,1.6% (inactive)
same,nuclear beta-catenin stimulation,"[3]; stimulation, at 2 µM",7.7%
same,insulin secretion stimulation,[4],1.5% (inactive)
same,viability decrease,[5],2.3% (inactive)
same,tube area decrease,[6],-9.3% (inactive)
same,GLP1 secretion stimulation,[7],4.3% (inactive)
same,inhibition of viability,[8],2% (inactive)
same,viability decrease (inhibition),[9],-30.8% (inactive)
same,viability decrease (inhibition),[10],-0.9% (inactive)
same,red/green cell ratio (normalised),[11],1.17 (inactive)
same,normalised cell number,[11]; [15],1.02
same,normalised cell number,[11]; [16],1.19
same,fold change,[12]; [17],0.866 (inactive)
same,fold change,[12]; [18],2.21
same,cell count,[12]; [19],11200
same,cell count,[12]; [20],13000
same,z-score,[13]; [21],0.0135 (inactive)
same,z-score,[13]; [22],0.624
same,remaining NAD,[14],10 nM (inactive)
CCCCNc1ccc(C(=O)OCCOCCOCCOCCOCCOCCOCCOCCOCCOC)cc1,survival,[1],33.2 (inactive)
same,parasite load remaining,[2],14% (inactive) and 88.5% (inactive)
same,viability,[2],47.7% and 90.2%
same,nuclear beta-catenin stimulation,[3]; at 10 µM,-0.8% (inactive)
same,nuclear beta-catenin stimulation,"[3]; stimulation, at 2 µM",0.5%
same,insulin secretion stimulation,[4],-2.3% (inactive)
same,viability decrease,[5],9.3% (inactive)
same,tube area decrease,[6],4.2% (inactive)
same,GLP1 secretion stimulation,[7],-2.3% (inactive)
same,inhibition of viability,[8],31.5% (inactive)
same,viability decrease (inhibition),[9],13% (active)
same,viability decrease (inhibition),[10],-17.6% (inactive)
same,red/green cell ratio (normalised),[11],1.21 (inactive)
same,normalised cell number,[11]; [15],0.86
same,normalised cell number,[11]; [16],1.04
same,fold change,[12]; [17],0.937 (inactive)
same,fold change,[12]; [18],1.37
same,cell count,[12]; [19],8120
same,cell count,[12]; [20],8660
same,z-score,[13]; [21],-0.167 (inactive)
same,z-score,[13]; [22],0.149
same,remaining NAD,[14],10 nM (inactive)
CC(C)(C)CC(C)(C)c1cc(Cc2cc(C(C)(C)CC(C)(C)C)cc(-n3nc4ccccc4n3)c2O)c(O)c(-n2nc3ccccc3n2)c1,nuclear beta-catenin stimulation,[3]; at 10 µM,3.9% (inactive)
same,nuclear beta-catenin stimulation,"[3]; stimulation, at 2 µM",2.5%
same,insulin secretion stimulation,[4],1.7% (inactive)
same,viability decrease,[5],9.1% (inactive)
same,tube area decrease,[6],-10.3% (inactive)
same,GLP1 secretion stimulation,[7],3.4% (inactive)
same,inhibition of viability,[8],1.9% (inactive)
same,viability decrease (inhibition),[9],-54% (inactive)
same,viability decrease (inhibition),[10],7.4% (inactive)
same,red/green cell ratio (normalised),[11],0.81 (inactive)
same,normalised cell number,[11]; [15],1.28
same,normalised cell number,[11]; [16],1.04
same,fold change,[12]; [17],0.928 (inactive)
same,fold change,[12]; [18],0.844
same,cell count,[12]; [19],9130
same,cell count,[12]; [20],9830
same,remaining NAD,[14],10 nM (inactive)
Cc1cccc(C)c1NC(=O)c1ccccc1C(=O)O,nuclear beta-catenin stimulation,[3]; at 10 µM,0.1% (inactive)
same,nuclear beta-catenin stimulation,"[3]; stimulation, at 2 µM",0.7%
same,insulin secretion stimulation,[4],-0.4% (inactive)
same,viability decrease,[5],-4.6% (inactive)
same,tube area decrease,[6],-28.9% (inactive)
same,GLP1 secretion stimulation,[7],1.9% (inactive)
same,inhibition of viability,[8],3.1% (inactive)
same,viability decrease (inhibition),[9],49.6% (inactive)
same,viability decrease (inhibition),[10],17.1% (inactive)
same,red/green cell ratio (normalised),[11],0.84 (inactive)
same,normalised cell number,[11]; [15],0.94
same,normalised cell number,[11]; [16],0.79
same,fold change,[12]; [17],0.96 (inactive)
same,fold change,[12]; [18],0.664
same,cell count,[12]; [19],8770
same,cell count,[12]; [20],9130
same,remaining NAD,[14],10 nM (inactive)
C[C@H](O)C(=O)Nc1c(I)c(C(=O)NC(CO)CO)c(I)c(C(=O)NC(CO)CO)c1I,survival,[1],3.75 (inactive)
same,parasite load remaining,[2],99% (inactive)
same,viability,[2],105%
same,nuclear beta-catenin stimulation,[3]; at 10 µM,-2.7% (inactive)
same,nuclear beta-catenin stimulation,"[3]; stimulation, at 2 µM",2.4%
same,insulin secretion stimulation,[4],3.4% (inactive)
same,viability decrease,[5],0.8% (inactive)
same,tube area decrease,[6],-18.2% (inactive)
same,GLP1 secretion stimulation,[7],0.1% (inactive)
same,inhibition of viability,[8],-1.3% (inactive)
same,viability decrease (inhibition),[9],15% (inactive)
same,viability decrease (inhibition),[10],-3.1% (inactive)
same,red/green cell ratio (normalised),[11],1.21 (inactive)
same,normalised cell number,[11]; [15],0.98
same,normalised cell number,[11]; [16],1.18
same,fold change,[12]; [17],0.849 (inactive)
same,fold change,[12]; [18],2.22
same,cell count,[12]; [19],8600
same,cell count,[12]; [20],10100
same,z-score,[13]; [21],-0.551 (inactive)
same,z-score,[13]; [22],-0.888

# Reference: PubChem BioAssay
